Screening data (PubChem)
The list is not random: actives were taken first. Their share in the collection is about 6.9%.
MPTP inh – permeability transition pore inhibition; isolated mouse mitochondria, Ca2+ swelling absorbance, 30 min; inhibition, % at 10 µM; hit rate 1.4% among 360,000;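 active = inhibition of 50% or more, scaled per plate between neutral and stimulator controls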
SKKanGAS inh – SKKanGAS growth inhibition | S. pyogenes SKKanGAS, kanamycin growth, BacTiter-Glo, 6 h | inhibition, % at 7.5 µM | hit rate 1.3% among 300,000;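 active = mean replicate score, as percent of positive control median, at least 50; inconclusive = mean below 50 but one replicate at or above 50; inactive = mean and every replicate below 50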;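 note: strain carries kanamycin resistance gene driven by streptokinase promoter and grows in 40 µg/ml kanamycin; loss of luminescence reflects streptokinase promoter inhibition or plain growth inhibition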
Mdm2 MdmX PPI – human Mdm2/MdmX binding inhibition. O15151+Q00987. SaOS-2 split-luciferase Mdm2/MdmX complementation, luminescence. inhibition, % at 8 µM. hit rate 3% among 330,000. AID 485346;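 active = inhibition of at least 50% at 8 µM in the primary screen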
Target sequence (O15151 whole entry, looked up): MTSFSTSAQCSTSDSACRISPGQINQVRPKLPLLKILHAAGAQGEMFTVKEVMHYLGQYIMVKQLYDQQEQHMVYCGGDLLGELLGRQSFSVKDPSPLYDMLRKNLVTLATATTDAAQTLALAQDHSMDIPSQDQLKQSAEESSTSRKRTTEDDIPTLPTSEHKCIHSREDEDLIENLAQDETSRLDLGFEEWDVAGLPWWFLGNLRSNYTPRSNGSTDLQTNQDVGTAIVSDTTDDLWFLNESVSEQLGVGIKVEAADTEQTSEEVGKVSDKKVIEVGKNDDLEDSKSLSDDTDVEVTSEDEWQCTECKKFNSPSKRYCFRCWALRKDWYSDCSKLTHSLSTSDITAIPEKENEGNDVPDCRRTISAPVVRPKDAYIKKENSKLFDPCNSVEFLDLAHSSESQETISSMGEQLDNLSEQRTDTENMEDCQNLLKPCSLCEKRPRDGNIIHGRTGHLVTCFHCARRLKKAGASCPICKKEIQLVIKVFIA
Target sequence (Q00987 whole entry, looked up): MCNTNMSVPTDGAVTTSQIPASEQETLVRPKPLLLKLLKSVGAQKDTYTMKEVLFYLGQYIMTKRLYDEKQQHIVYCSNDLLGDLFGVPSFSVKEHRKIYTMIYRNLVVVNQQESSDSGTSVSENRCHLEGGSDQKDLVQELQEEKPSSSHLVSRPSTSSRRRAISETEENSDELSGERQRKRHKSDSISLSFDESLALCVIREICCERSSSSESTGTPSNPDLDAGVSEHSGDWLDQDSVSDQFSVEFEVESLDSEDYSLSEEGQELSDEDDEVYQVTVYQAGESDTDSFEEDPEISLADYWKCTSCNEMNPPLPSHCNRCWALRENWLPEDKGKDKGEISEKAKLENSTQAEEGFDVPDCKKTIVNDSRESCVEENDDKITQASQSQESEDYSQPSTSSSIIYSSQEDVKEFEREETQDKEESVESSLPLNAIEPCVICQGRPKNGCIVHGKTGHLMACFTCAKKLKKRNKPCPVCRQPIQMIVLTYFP
NR3A LBD binder – modulators (binders) of human NR3A ligand-binding domain | NR3A LBD differential scanning fluorimetry, Tm shift; 0% = protein alone, 100% = glycine-bound protein | Tm shift relative to glycine control, % at 25 µM | hit rate 2.5% among 340,000;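 active = melting temperature shift of at least 10% of the positive control shift, at one fixed dose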
CSC inhib – cancer stem cell inhibition; hit rate 1.1% among 300,000; AID 2717; inhibition, % at 7.5 µM; cancer stem cell-like cells viability, luminescence; in the data active = inhibition above about 75%; inconclusive = no clear call, values can overlap the other calls; tested in HMLE shEcad cells
Beta apoptosis – beta cell apoptosis inhibition; INS-1E cytokine-induced death, ATP luminescence, 48 h; percent of positive-control rescue, neutral wells zero; protection from apoptosis, % (test concentration not listed); hit rate 0.8% among 300,000;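 active = Every replicate reaches about 75%, or at least half do and their mean reaches it too, limit read from the data; inconclusive = At least half of replicates reach the limit but their mean does not; inactive = Under half of replicates reach the limit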;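 note: higher means more ATP so stronger rescue from cytokine killing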
Mdm2 MdmX conf – human Mdm2/MdmX binding inhibition, confirmed; shares compounds with Mdm2 MdmX PPI; luminescent assay; inhibition, % at 8 µM; hit rate 55% among 10,000; AID 489028; in the data active = inhibition above about 40%
FLuc counter – full-length luciferase inhibition in Mdm2/MdmX counter-screen. shares compounds with Mdm2 MdmX PPI. SaOS-2 full-length luciferase counterscreen, luminescence. inhibition, % at 8 µM. hit rate 77% among 6,200. AID 504607;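 active = mean inhibition at 8 µM reaching about 37%, which flags the compound as non-specific, limit read from the data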;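 note: p53-null SaOS-2 cells with luciferase driven by a doxycycline-inducible promoter; compound on cells about two nights before reading with doxycycline added after day one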
Hits are given with their value; . = inactive; ? = inconclusive; / = no result given.

SMILES	MPTP inh	SKKanGAS inh	Mdm2 MdmX PPI	NR3A LBD binder	CSC inhib	Beta apoptosis	Mdm2 MdmX conf	FLuc counter
CCn1nc(C)c(C(=O)Nc2cc(Oc3cc(C)cc(C)c3)cc([N+](=O)[O-])c2)c1C	.	.	52.8	.	.	.	59.5	51.4
CC1=CC(C)(C)N(S(=O)(=O)c2ccc(C)cc2)c2ccc(C)cc21	.	.	54	.	/	/	61	108
Cc1ccccc1-c1cccc([C@@H]2C[C@H]3[C@H](CON3C)CN2Cc2cc(Cl)cc(Cl)c2)c1	.	/	/	.	/	/	/	/
O=C(Nc1ccc(F)cc1)C1CC2CCC1C2 (centres undefined)	.	.	.	.	.	.	/	/
O=C(Nc1ccc(Cl)c(S(=O)(=O)Nc2ccccc2Cl)c1)c1cccs1	.	.	.	31	.	.	/	/
Cc1ccc(-c2nn3c(C)nnc3s2)cc1NC(=O)c1ccc(-c2ccc(Cl)cc2Cl)o1	.	/	79.6	.	.	/	.	/
Oc1ccccc1-c1cc(-c2ccc(F)cc2)n[nH]1	.	.	.	.	.	.	/	/
Cc1cc(Nc2ccccc2)n(-c2nc3ccccc3[nH]2)n1	.	114	53	.	.	.	.	/
O=C(COc1ccc(Cl)cc1Cl)N1CCCN(C(=O)COc2ccc(Cl)cc2Cl)CC1	.	.	58.7	.	.	.	.	/
COc1ccc(N2CCN(C(=O)COC(=O)c3ccc(-n4nc(C)cc4C)cc3)CC2)cc1	.	/	.	.	/	.	/	/
CN=c1scc(-c2ccccc2F)n1/N=C/c1ccc[nH]1	.	.	94	.	.	.	98	.
CC(=O)Nc1cccc(C(=O)/C=C/c2ccco2)c1	.	.	.	.	.	.	/	/
O=C(/C=C/c1cn(-c2ccccc2)nc1-c1cccnc1)c1ccco1	.	.	51.5	.	.	.	.	/
CC(=O)Nc1ccc(NS(=O)(=O)c2cc(-c3cnc(C4CC4)o3)ccc2C)cc1	.	.	.	.	.	.	/	/
Cc1ccc2c(c1)C(=O)CC(c1ccc3c(c1)OCCO3)O2 (centres undefined)	.	.	.	.	.	.	/	/
O=C(O)Cn1c(=O)c(F)cn(C2CCCO2)c1=O (centres undefined)	.	.	.	.	.	.	/	/
O=C(N/N=C1\CC(c2ccccc2)Oc2ccccc21)c1ccc(O)cc1 (centres undefined)	.	.	.	.	.	.	/	/
O=S(=O)(c1ccc(NC(=S)N/N=C/c2c3ccccc3cc3ccccc23)cc1)N1CCOCC1	.	/	58	.	.	.	.	/
CCCCCC(=O)N[C@@H](c1ccccc1)[C@@H](O)C(=O)O[C@H]1C[C@@]2(O)[C@@H](OC(=O)c3ccccc3)C3[C@](C)(C(=O)[C@H](OC(C)=O)C(=C1C)C2(C)C)[C@@H](O)C[C@H]1OC[C@@]31OC(C)=O (some centres undefined)	.	.	72	.	.	.	74	43
Cc1cc(NC(=O)COC(=O)c2cc(S(=O)(=O)N(C)C)ccc2Cl)no1	.	/	.	.	.	.	/	/
O=C(CCCOc1ccccc1)NNC(=O)c1ccncc1	.	/	.	.	.	.	/	/
CC(C)[C@H](NC(=O)OCc1ccccc1)C(=O)OCC(=O)N1CCN(c2ccccc2)CC1	.	.	.	.	.	.	/	/
Cc1ccc(-n2nc(C)c(NC(=O)CCl)c2C)cc1	.	.	85.2	.	.	.	42.5	70.7
CCN1CCN(Cc2ccc(NC(=O)c3cc(NC(=O)c4cc(-c5ccc(OC)cc5)n[nH]4)cc(OC)c3)cc2C(F)(F)F)CC1	.	71	95	.	?	.	.	/
COc1cc(NC(=O)c2cccc([N+](=O)[O-])c2)ccc1NC(=O)c1cc2ccccc2o1	.	.	81	.	.	.	.	88
SMILES	MPTP inh	SKKanGAS inh	Mdm2 MdmX PPI	NR3A LBD binder	CSC inhib	Beta apoptosis	Mdm2 MdmX conf	FLuc counter
COc1ccc(NC(C)C(=O)Nc2cc(C(F)(F)F)ccc2N2CCOCC2)c(OC)c1 (centres undefined)	.	.	57	.	.	.	.	/
Cc1ccc(NC(=O)C2CCC(=O)N2C(=O)OCc2ccccc2)cc1 (centres undefined)	.	.	.	.	/	.	/	/
COc1ccc(CC(=O)Nc2cccc(-c3nnc(-c4ccc(C)cc4)o3)c2)cc1OC	.	.	71.9	.	.	.	75.3	67.3
CCC(=O)Nc1cccc(NC(=O)CSc2nc3c(c(=O)n(C)c(=O)n3C)n2C)c1	.	.	.	.	.	.	/	/
Cc1sc2ncnc(SCC(=O)N3CCCC(C(N)=O)C3)c2c1C (centres undefined)	.	.	.	.	.	.	/	/
O=C(/C=C/c1ccc(Cl)cc1)Nn1c(-c2cccs2)nc2ccccc2c1=O	.	.	.	13	.	.	/	/
O=C1[C@H]2[C@@H](c3ccc(F)cc3)N3C(=O)N(c4ccc(Br)cc4)C(=O)[C@@]3(Cc3ccccc3)[C@H]2C(=O)N1C1CCCCC1	.	.	84	.	.	.	94	.
CCOC(=O)c1ccc(Nc2nc(N)c3cc(OC)c(OC)cc3n2)cc1	.	.	84.6	.	.	.	83.5	48.9
CCOC(=O)c1cc(NC(=O)NC2CCCCC2)c(C)nc1C	.	.	.	.	.	.	/	/
COC(=O)[C@@]12CCCCN1[C@H](c1ccc(-c3ccc(Cl)c(Cl)c3)c(OC)c1)[C@H]1C(=O)N(C)C(=O)[C@H]12	.	/	65	.	/	.	42	44
NC(=O)CSc1nnc(COc2ccccc2)n1Cc1ccco1	.	.	.	.	.	.	/	/
CCc1ccc(NC(=O)COc2ccc(/C=C(/C#N)c3nc4ccccc4[nH]3)cc2OC)cc1	.	.	100.4	30.0	.	/	81.2	52.7
Cc1nc(SC(C)C(=O)NCC2CCCO2)c2cc(-c3ccccc3)sc2n1 (centres undefined)	.	.	97	.	.	.	96	55
CCOc1ccc(CCNC(=O)c2cc(=O)[nH]c3ccc(S(=O)(=O)N(CC)CC)cc23)cc1OCC	.	.	.	.	.	.	/	/
O=C(Nc1ccccc1Cl)c1cccs1	.	.	.	.	.	/	/	/
CC(C)c1ccc(C2C3=C(COC3=O)Nc3cc4c(cc32)OCO4)cc1 (centres undefined)	.	.	76.5	.	.	.	62.0	94.4
O=C(CCCCCNc1nc(=S)[nH]c2ccccc12)NCc1ccccc1Cl	/	.	.	/	.	.	/	/
CCCCS(=O)(=O)/C=C\C=C/S(=O)(=O)CCCC	.	.	93.7	.	110.7	85.5	98.8	51.1
O=C(COC(=O)c1ccc(O)cc1O)Nc1ncc(Cl)cc1Cl	.	.	.	.	.	.	/	/
N#CCCN(C(=O)CCl)c1cccc(Cl)c1	.	.	100.3	.	.	.	91.7	53.8
COc1ccc(C2=Nn3c(nnc3-c3ccco3)SC2)cc1OC	.	.	55	.	.	.	.	/
Cc1ccc(-c2cc(NC(=O)CCl)n(-c3ccccc3)n2)cc1	.	.	92.4	.	95.7	.	.	/
CCC(C)(C)C1CCC2(CC1)NC(=O)N(CC(=O)N(C)Cc1ccc3c(c1)OCCO3)C2=O (centres undefined)	.	/	.	.	.	.	/	/
O=C(OCn1ncc(Br)c(Br)c1=O)c1ccccc1Cl	.	.	99.2	.	.	112.1	98.4	.
Cn1nc(-c2ccc(Cl)cc2)c2cc(C(=O)N3CCN(c4ccccn4)CC3)sc21	.	.	55	.	.	.	.	/
CC(C)(C)n1nnnc1C(c1cccs1)N(Cc1ccc(Cl)cc1)CC1CCCO1 (centres undefined)	.	.	56	.	.	.	57	70
O=C(Nc1cnn(Cc2ccc(F)cc2)c1)c1cnccn1	.	.	.	.	.	.	/	/
NS(=O)(=O)c1ccc(CCNC(=O)c2cc(S(=O)(=O)N3CCCCC3)ccc2Cl)cc1	.	/	/	/	/	/	/	/
